Records with an inconclusive call do not appear. Activity calls are given as the source filed them.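 Rule for the calls, unless noted: active = GFP response above 150% of the DMSO level; inconclusive = fewer than 70 events counted for a yeast strain; inactive = the rest.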
Legend:
[1] = rapamycin-like changes in RPL19A-GFP expression – cell-based, S. cerevisiae, multiplex flow cytometry, primary screen (AID 1862; in the data active = percent of DMSO control GFP below about 86%;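 note: lower values mimic rapamycin by blocking the RPL19A rise seen in DMSO cells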); conditions: S. cerevisiae RPL19A-GFP strain, flow cytometry fluorescence, 3 h; at 10 µM; stronger effect = lower value
[2] = TOR pathway GLN3 branch reporter MEP2-GFP changes – S. cerevisiae, multiplex flow cytometry, primary screen (AID 1867;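 active = GFP response, as percent of the DMSO control, above the screen-wide mean plus 3 SD, about 139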;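 note: median GFP channel fluorescence of barcode-gated MEP2-GFP cells measured by flow cytometry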); conditions: S. cerevisiae MEP2-GFP strain, 3 h, at 10 µM, stronger effect = higher value, 100% means same as DMSO wells
[3] = TOR pathway RTG branch CIT2 reporter changes – S. cerevisiae, GFP fusion, multiplex flow cytometry, primary screen (AID 1870;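 active = percent response above a set limit, the screen-wide mean plus 3 SD, cut at about 130% in these data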;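 note: barcoded CIT2-GFP strain pooled with four other GFP strains with rapamycin as positive control; median GFP fluorescence per well over plate mean of DMSO wells so 100% = DMSO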); conditions: S. cerevisiae CIT2-GFP expression, 3 h, at 10 µM, stronger effect = higher value
[4] = TOR pathway LAP4-GFP level changes – S. cerevisiae, multiplex flow cytometry, primary screen (AID 1873;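 active = GFP signal, as percent of the solvent control, above the screen mean plus 3 SD, about 149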); conditions: S. cerevisiae LAP4-GFP expression, 3 h, at 10 µM, stronger effect = higher value
[5] = yeast AGP1-GFP level changes, GLN3 branch – cell-based, multiplex flow cytometry, S. cerevisiae, primary screen (AID 1887;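 active = GFP signal above the screen-wide mean plus 3 SD, that is over about 124.5% of the solvent control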;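 note: AGP1-GFP fusion strain of S. cerevisiae within a five-strain barcoded multiplex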); conditions: 3 h, at 10 µM, stronger effect = higher value
[6] = hit retest on RPL19A-GFP reporter strain – cell-based, S. cerevisiae, flow cytometry, cherry picks, mother/daughter gates, confirmation (AID 2270;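 active = GFP response below 50% of the DMSO control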); conditions: 3 h, at 10 µM, stronger effect = lower value, 100 = same GFP as DMSO wells
[7] = yeast TOR pathway reporter LAP4-GFP change – cell-based, cherry picks, flow cytometry, mother/daughter gates, confirmation (AID 2271;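 active = GFP response above 150% of the DMSO control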;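 note: ratio of sample to DMSO plate mean so 100% equals DMSO level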); conditions: S. cerevisiae LAP4-GFP strain, 3 h, at 10 µM, stronger effect = higher value, 100 means same as DMSO control
[8] = TOR pathway reporter MEP2-GFP, retest of hits – S. cerevisiae, flow cytometry GFP, cherry picks, confirmation (AID 2272;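 active = GFP response above 150% of the DMSO control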;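 note: ratio of well signal to plate DMSO mean so 100% equals DMSO level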); conditions: S. cerevisiae MEP2-GFP strain, 3 h, at 10 µM, stronger effect = higher value
[9] = yeast AGP1-GFP fluorescence change, single-dose – cell-based, flow cytometry, S. cerevisiae, cherry picks, confirmation (AID 2273);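 note: median GFP channel fluorescence over the whole cell population gate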; conditions: S. cerevisiae AGP1-GFP strain, 3 h, at 10 µM
[10] = TOR pathway CIT2 reporter hit retest – S. cerevisiae, GFP fusion, cherry picks, mother/daughter gates, confirmation (AID 2274); conditions: S. cerevisiae CIT2-GFP strain, flow cytometry, 3 h, at 10 µM, stronger effect = higher value
[11] = reduced mouse 2C T cell binding to pMHC/ICAM-1 vesicles – MLPCN validation set, flow cytometry, LFA-1/ICAM-1 modulator project, pilot screen (AID 2523;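 active = response below a set limit, under 55% cells CD8-positive and vesicle-bound, and CD8 cells' 90th-percentile brightness under 279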;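 for vesicle binding response: mean PE anti-B7-1 fluorescence of CD8+ cells relative to row control; 100% = QL9-loaded vesicles with DMSO vehicle in the same plate row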); conditions: 2C mouse CD8+ T cells, at 7 µM, stronger effect = lower value; double positive events: measured here: CD8+/vesicle+ event percentage
[12] = biological target: Integrin beta-1 (Homo sapiens) + Integrin alpha-4 (Homo sapiens) (UniProt P13612+P05556); experiment: alpha4beta1 integrin LIBS antibody binding reduction – U937 cells, HUTS-21 mAb, flow cytometry, validation set, VLA-4 allosteric modulator project, pilot screen (AID 2674;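 active = inhibition above 50%, about 3 SD of the validation set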;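 note: antibody binding induced by the VLA-4 ligand LDV present at three times its Kd; 0% = LDV ligand with antibody and no compound and 100% = antibody without LDV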); conditions: HUTS-21 LIBS mAb binding, at 6.7 µM, stronger effect = higher value, binding induced by LDV ligand
[13] = calorie-restriction mimetic ROS inhibitors, yeast – validation compound set, pilot screen (AID 2706;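 active = superoxide response below 65% of plate, a cut near 3 SD across the whole screen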;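 note: yeast exposed to compound for one week at 30 degrees C before staining; 100% = mean of all compound wells on the same plate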); conditions: S. cerevisiae aging, superoxide DHE fluorescence; at 10 µM; stronger effect = lower value
[14] = biological target: Beta-adrenergic receptor kinase 1 (Homo sapiens) (UniProt P25098); experiment: GRK2 binders displacing RNA aptamer, biochemical, validation, human GRK2, bead flow cytometry (AID 488806;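 active = aptamer binding inhibition above 30%, about 3 SD of noise from non-fluorescent compounds; inactive = inhibition at or below 30%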); conditions: bead-bound GRK2, FAM-aptamer displacement, at 10 µM, stronger effect = higher value
[15] = biological target: Beta-2 adrenergic receptor (Homo sapiens) (UniProt P07550); experiment: agonist-induced loss of surface beta2AR – cell-based, FAP fluorogen, flow cytometry, validation set, pilot screen (AID 504459;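 active = percent response above 42, roughly 3 SD of non-fluorescent test compounds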;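 note: agonist-driven loss of surface beta2AR via internalization measured by FAP dye flow cytometry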); conditions: Am2.2-beta2AR cells, at 10 µM, stronger effect = higher value
[16] = biological target: AP-2 complex subunit beta (Homo sapiens) (UniProt P63010); experiment: beta-arrestin/AP2 interaction blockers – biochemical, validation set, GST-AP2 beads, flow cytometry, pilot screen (AID 504541;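 active = inhibition above 54%, about 3 SD of non-fluorescent compounds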;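 note: AP2 carries R879A mutation and is captured from E. coli lysate; bead-bound FITC arrestin peptide fluorescence measuring arrestin peptide binding to AP2; 0% = DMSO wells and 100% = excess unlabeled arrestin peptide control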); conditions: FITC arrestin peptide, at 10 µM, stronger effect = higher value, AP2 beta2 appendage fragment, R879A mutant
[17] = cytosolic pH regulators acting via V-ATPase – S. cerevisiae, pHLuorin, HTS validation (AID 504600; in the data active = response above about 15%;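 note: plate controls were DMSO for no effect and reference compound for full effect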); conditions: V-ATPase proton transport, at 10 µM, stronger effect = higher value
[18] = system: anti-desmoglein-3 scFv antibody binding to human DSG3; experiment: blockers of pathogenic pemphigus antibody–desmoglein-3 binding – biochemical, validation compound set, bead-based, flow cytometry, pilot screen (AID 588368;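 active = binding below the plate cutoff, the plate median minus 3 SD, with a reading above zero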;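 note: signal is the median channel fluorescence of bead-bound GFP antibody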); conditions: Protein G beads, DSG3-Fc, scFv-GFP binding, at 10 µM, stronger effect = lower value
[19] = Nile Red efflux blockade in pump-expressing yeast – validation compound set, multiplex, phenotypic, pilot screen (AID 588506;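 active = efflux inhibition above 0.42, the validation set average plus 4 SD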;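 note: Nile Red retained in cells so higher fluorescence means more efflux inhibition; 0 = negative control wells and 1 = enniatin B 25 µM full block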); conditions: S. cerevisiae pump-expressing triplex, Nile Red efflux flow cytometry; at 10 µM; stronger effect = higher value; the pumps come from Candida albicans
[20] = biological target: ATP-binding cassette sub-family B member 6 (Homo sapiens) (UniProt Q9NP58); experiment: blockers of ABCB6-driven porphyrin uptake – K562-ABCB6 cells, flow cytometry, validation set, pilot screen (AID 588550;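 active = inhibition above the screen-wide mean plus 3 SD, about 51%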;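 note: 0% = DMSO wells and 100% = benzethonium chloride 70 µM positive control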); conditions: K562-ABCB6 porphyrin accumulation, 1 h, at 10 µM, stronger effect = higher value
[21] = AML differentiation inducers, ER-HoxA9 marrow cells – cell-based, GFP/MAC1 double positive, flow cytometry, validation set, primary screen (AID 588685;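 active = differentiation response of at least 50%, scaled between solvent and reference control, from cells with both markers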;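 note: compound exposure lasts four days before antibody staining and flow analysis; 0% = DMSO wells and 100% = 5 µM fulvestrant positive control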); conditions: stronger effect = higher value, normalized: vehicle 0, fulvestrant 100
[22] = measured here: daughter cell gate
[23] = measured here: mother cell gate
[24] = measured here: daughter cell gate response
[25] = measured here: mother cell gate response

Sequence of AP-2 complex subunit beta (Homo sapiens) (P63010 whole entry, looked up, the tested form may be a part, one chain of several): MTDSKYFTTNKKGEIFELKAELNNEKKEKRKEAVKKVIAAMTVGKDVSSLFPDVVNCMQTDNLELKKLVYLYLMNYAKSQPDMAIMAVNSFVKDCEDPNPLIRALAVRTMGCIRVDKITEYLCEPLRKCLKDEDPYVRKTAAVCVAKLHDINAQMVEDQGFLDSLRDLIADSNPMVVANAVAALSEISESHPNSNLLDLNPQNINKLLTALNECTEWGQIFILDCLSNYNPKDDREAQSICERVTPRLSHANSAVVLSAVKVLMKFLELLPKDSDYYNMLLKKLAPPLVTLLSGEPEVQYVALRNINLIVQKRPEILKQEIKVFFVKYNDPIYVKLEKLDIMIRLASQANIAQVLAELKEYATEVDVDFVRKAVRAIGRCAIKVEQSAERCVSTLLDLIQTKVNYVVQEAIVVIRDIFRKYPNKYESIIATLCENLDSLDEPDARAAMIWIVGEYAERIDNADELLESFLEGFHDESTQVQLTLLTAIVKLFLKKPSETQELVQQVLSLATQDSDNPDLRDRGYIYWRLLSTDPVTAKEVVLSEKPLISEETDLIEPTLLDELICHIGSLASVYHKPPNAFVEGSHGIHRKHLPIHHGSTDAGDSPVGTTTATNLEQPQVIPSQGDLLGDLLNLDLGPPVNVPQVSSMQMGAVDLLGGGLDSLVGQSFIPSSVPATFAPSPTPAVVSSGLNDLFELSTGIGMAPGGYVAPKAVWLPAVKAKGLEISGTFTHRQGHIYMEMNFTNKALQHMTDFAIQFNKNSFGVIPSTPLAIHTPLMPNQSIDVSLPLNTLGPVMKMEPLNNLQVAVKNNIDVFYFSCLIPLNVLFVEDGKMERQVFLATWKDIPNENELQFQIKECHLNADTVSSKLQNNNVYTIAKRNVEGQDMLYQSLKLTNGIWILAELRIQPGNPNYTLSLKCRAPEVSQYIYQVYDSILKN
Sequence of ATP-binding cassette sub-family B member 6 (Homo sapiens) (Q9NP58 whole entry, looked up): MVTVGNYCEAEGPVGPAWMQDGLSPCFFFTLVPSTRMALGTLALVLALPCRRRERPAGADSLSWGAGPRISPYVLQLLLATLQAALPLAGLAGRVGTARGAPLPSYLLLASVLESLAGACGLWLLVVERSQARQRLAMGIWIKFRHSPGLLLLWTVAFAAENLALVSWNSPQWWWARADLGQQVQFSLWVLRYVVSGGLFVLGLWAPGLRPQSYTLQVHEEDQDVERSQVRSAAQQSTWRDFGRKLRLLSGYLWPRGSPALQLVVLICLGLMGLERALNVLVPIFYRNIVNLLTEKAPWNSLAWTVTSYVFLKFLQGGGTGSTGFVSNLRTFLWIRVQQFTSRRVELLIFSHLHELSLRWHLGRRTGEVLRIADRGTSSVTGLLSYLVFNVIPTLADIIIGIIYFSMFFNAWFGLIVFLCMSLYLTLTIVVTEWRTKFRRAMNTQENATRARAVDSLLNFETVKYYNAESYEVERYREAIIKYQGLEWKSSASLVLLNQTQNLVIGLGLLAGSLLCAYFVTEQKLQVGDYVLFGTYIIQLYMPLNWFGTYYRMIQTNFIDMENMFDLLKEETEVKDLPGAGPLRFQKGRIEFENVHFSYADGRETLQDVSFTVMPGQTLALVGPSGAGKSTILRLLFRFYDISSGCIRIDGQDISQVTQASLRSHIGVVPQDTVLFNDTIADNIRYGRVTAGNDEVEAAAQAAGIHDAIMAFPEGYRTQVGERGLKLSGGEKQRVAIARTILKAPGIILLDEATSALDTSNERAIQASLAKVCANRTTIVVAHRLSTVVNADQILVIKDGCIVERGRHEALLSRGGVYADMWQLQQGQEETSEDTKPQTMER
Sequence of Beta-2 adrenergic receptor (Homo sapiens) (P07550 whole entry, looked up): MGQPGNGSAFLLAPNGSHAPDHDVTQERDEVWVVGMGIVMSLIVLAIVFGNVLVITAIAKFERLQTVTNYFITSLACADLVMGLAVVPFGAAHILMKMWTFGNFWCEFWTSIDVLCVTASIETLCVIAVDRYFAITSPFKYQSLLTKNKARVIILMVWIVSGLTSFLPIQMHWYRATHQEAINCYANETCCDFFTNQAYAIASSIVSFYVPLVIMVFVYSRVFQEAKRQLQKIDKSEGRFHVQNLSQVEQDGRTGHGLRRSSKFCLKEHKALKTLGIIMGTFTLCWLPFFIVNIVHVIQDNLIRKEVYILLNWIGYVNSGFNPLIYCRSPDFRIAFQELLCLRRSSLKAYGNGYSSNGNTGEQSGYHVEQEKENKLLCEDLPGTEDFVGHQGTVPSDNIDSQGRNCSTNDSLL
Sequence of Integrin beta-1 (Homo sapiens) + Integrin alpha-4 (Homo sapiens) (P05556 whole entry, looked up): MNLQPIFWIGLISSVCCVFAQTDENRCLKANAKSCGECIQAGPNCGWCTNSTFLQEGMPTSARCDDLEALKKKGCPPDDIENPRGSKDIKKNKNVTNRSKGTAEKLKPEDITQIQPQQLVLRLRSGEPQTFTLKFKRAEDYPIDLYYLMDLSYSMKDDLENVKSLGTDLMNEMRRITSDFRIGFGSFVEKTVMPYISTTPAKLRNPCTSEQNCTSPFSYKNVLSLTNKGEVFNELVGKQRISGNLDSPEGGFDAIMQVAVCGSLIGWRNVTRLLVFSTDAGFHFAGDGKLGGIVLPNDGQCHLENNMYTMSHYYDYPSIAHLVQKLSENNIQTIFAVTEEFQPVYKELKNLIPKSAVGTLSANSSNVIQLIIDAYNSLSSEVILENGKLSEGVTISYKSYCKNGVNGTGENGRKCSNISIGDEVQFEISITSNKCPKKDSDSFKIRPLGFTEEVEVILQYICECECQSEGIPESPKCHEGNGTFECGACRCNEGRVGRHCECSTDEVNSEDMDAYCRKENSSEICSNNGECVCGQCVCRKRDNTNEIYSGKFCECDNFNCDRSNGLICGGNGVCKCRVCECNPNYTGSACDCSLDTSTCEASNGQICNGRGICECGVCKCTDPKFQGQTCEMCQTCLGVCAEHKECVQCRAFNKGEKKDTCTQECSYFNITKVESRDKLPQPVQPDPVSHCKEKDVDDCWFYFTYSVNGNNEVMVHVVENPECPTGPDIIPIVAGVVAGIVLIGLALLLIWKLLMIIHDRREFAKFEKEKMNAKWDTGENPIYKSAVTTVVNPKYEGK
Sequence of Integrin beta-1 (Homo sapiens) + Integrin alpha-4 (Homo sapiens) (P13612 whole entry, looked up): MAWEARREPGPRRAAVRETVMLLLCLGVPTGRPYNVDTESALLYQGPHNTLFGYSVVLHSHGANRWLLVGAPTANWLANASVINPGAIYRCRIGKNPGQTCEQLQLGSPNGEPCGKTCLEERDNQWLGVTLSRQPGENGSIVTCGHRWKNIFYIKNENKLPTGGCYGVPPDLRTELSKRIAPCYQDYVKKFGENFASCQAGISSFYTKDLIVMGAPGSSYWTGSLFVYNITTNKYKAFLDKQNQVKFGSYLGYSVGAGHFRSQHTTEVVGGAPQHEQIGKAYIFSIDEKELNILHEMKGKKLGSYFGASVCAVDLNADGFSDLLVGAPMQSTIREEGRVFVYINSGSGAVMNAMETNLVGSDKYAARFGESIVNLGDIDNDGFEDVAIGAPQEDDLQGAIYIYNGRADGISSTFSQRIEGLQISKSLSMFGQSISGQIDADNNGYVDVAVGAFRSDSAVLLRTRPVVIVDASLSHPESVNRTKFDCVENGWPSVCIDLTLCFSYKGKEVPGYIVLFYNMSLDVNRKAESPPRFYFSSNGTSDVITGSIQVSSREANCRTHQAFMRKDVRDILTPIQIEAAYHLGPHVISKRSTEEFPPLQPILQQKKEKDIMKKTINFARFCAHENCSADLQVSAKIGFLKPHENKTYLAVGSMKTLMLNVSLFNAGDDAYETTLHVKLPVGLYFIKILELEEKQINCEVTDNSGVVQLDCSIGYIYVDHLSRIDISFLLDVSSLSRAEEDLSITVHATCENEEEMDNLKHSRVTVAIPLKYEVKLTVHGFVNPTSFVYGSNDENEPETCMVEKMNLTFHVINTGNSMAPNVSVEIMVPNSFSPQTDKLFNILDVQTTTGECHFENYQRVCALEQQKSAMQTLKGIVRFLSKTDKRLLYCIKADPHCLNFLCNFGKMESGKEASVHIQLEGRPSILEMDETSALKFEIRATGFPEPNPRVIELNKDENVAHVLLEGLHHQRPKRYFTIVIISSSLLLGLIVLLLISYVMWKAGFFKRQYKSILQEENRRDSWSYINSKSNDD
Sequence of Beta-adrenergic receptor kinase 1 (Homo sapiens) (P25098 whole entry, looked up): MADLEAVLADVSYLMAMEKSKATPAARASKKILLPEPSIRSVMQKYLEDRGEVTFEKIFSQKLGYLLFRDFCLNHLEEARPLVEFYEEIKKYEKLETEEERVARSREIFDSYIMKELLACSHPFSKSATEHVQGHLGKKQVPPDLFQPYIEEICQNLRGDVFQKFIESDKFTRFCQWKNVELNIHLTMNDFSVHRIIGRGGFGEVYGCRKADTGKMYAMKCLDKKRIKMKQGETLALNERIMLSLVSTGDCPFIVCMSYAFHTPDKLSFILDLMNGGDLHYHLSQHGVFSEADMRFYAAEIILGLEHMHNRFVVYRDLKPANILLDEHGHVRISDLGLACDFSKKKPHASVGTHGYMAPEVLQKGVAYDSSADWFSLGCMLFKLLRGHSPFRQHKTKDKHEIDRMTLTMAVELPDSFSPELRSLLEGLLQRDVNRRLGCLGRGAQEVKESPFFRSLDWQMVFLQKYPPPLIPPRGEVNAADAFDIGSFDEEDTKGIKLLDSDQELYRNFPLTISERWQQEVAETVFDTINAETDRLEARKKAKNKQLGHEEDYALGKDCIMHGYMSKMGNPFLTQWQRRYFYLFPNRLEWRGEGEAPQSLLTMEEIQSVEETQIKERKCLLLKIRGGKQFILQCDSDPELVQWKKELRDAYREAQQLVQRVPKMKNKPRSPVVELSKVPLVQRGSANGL

COc1ccc(-c2[nH]ncc2CN(CCO)Cc2cccs2)c(F)c1
97.4%: GFP response vs DMSO [6, 22]
98.4%: GFP response vs DMSO [6, 23]
99.7%: GFP response, % of DMSO [10, 23]
62.7%: double positive events [11]
103%: GFP response, % of DMSO [10, 22]
94.4%: GFP response relative to DMSO [7, 24]
inactive: percent of DMSO control GFP [1] 102% | GFP response vs DMSO [2] 105% | percent response of DMSO control [3] 104% | GFP response vs DMSO [4] 99.1% | GFP response, % of DMSO [5] 105% | GFP response vs DMSO [6] 96.8% | GFP response relative to DMSO [7] 94.1% | GFP response vs DMSO [8] 100% | GFP response, % of DMSO [9] 97.2% | GFP response, % of DMSO [10] 99.7% | vesicle binding response [11] 142% | inhibition [12] 5.61% | superoxide response (% of plate) [13] 92.5% | aptamer binding inhibition [14] 5% | response [15] -21% | inhibition [16] 53.1% | response [17] -4.99% | binding (% of control) [18] 99.8% | efflux inhibition (fraction of control) [19] 0.08 | inhibition [20] -5% | differentiation response [21] -0.18%
94%: GFP response relative to DMSO [7, 25]

O=C(/C=C/c1ccccc1)c1ccccc1
106%: GFP response, % of DMSO [10, 22]
97.1%: GFP response vs DMSO [6, 23]
inactive: percent of DMSO control GFP [1] 92.8% | GFP response vs DMSO [2] 139% | percent response of DMSO control [3] 96.6% | GFP response vs DMSO [4] 79.8% | GFP response, % of DMSO [5] 87.5% | GFP response vs DMSO [6] 98% | GFP response relative to DMSO [7] 97.7% | GFP response vs DMSO [8] 104% | GFP response, % of DMSO [9] 99.7% | GFP response, % of DMSO [10] 102% | vesicle binding response [11] 126% | inhibition [12] 2.58% | superoxide response (% of plate) [13] 92.2% | aptamer binding inhibition [14] 4% | response [15] 5.66% | inhibition [16] -4.66% | response [17] -0.45% | binding (% of control) [18] 107% | efflux inhibition (fraction of control) [19] -0.31 | inhibition [20] 14% | differentiation response [21] 9.83%
68%: double positive events [11]
99.1%: GFP response, % of DMSO [10, 23]
94.6%: GFP response relative to DMSO [7, 25]
100%: GFP response vs DMSO [6, 22]
96.5%: GFP response relative to DMSO [7, 24]

CN(C)CCN(Cc1ccccc1)c1ccccn1
97.9%: GFP response vs DMSO [6, 23]
98.1%: GFP response vs DMSO [6, 22]
active: GFP response vs DMSO [2] 140% | efflux inhibition (fraction of control) [19] 0.48 | inhibition [20] 113%
62.3%: double positive events [11]
99.2%: GFP response relative to DMSO [7, 24]
99.1%: GFP response, % of DMSO [10, 22]
inactive: percent of DMSO control GFP [1] 94.8% | percent response of DMSO control [3] 97.9% | GFP response vs DMSO [4] 85.3% | GFP response, % of DMSO [5] 93.3% | GFP response vs DMSO [6] 96.8% | GFP response relative to DMSO [7] 101% | GFP response vs DMSO [8] 100% | GFP response, % of DMSO [9] 103% | GFP response, % of DMSO [10] 98.3% | vesicle binding response [11] 269% | inhibition [12] -6.15% | superoxide response (% of plate) [13] 95.6% | aptamer binding inhibition [14] 1% | response [15] 1.51% | inhibition [16] 49.6% | response [17] -5.5% | binding (% of control) [18] 103% | differentiation response [21] -1.64%
98.5%: GFP response, % of DMSO [10, 23]
99.3%: GFP response relative to DMSO [7, 25]

— PubChem BioAssay
